This note sets out measurements from PubChem BioAssay (NCATS).

Records with an inconclusive call do not appear. The source made the active and inactive calls. Calls follow the shape of the dose curve; as a rule, active = well fitted inhibition curve with a large enough effect; inconclusive = small, poorly fitted or top-dose-only effect; inactive = flat fitted curve, though single readings scatter.

Test in all cases: qHTS profiling for inhibitors of Plasmodium falciparum proliferation (AID 504749); also: nearly all actives have a fitted effect of over 60% in size
(In qHTS, concentration-response curves come from the screen itself.)

One assay relates to CP291. The following applies: P. falciparum in erythrocytes, SYBR Green DNA, 72 h; series mostly up to 28.7 µM. A digest of the protocol:
(§1)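 Fluorescence of SYBR Green-bound parasite DNA, read at 485/535 nm, served as the growth measure. Infected erythrocytes were cultured with compound 72 h; artemisinin (0.29 uM) and DMSO wells defined the normalization range.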

Another assay deals with CP315. The following applies: P. falciparum in erythrocytes, SYBR Green DNA, 72 h; series mostly up to 28.7 µM. A digest of the protocol:
as §1

A further assay concerns CP325. The following applies: P. falciparum in erythrocytes, SYBR Green DNA, 72 h; series mostly up to 28.7 µM. The procedure, abridged: as §1
Another assay relates to CP329. The following applies: P. falciparum in erythrocytes, SYBR Green DNA, 72 h; series mostly up to 28.7 µM. A digest of the protocol:
as §1

The next assay has as its system DIV14. As to conditions: P. falciparum in erythrocytes, SYBR Green DNA, 72 h; series mostly up to 28.7 µM. The procedure, abridged: as §1
The next assay deals with DIV17. The following applies: P. falciparum in erythrocytes, SYBR Green DNA, 72 h; series mostly up to 28.7 µM. The procedure, abridged: as §1
The next assay deals with Dd2. As to conditions: P. falciparum in erythrocytes, SYBR Green DNA, 72 h; series mostly up to 28.7 µM. A digest of the protocol: as §1
The next assay has as its system GB4. The following applies: P. falciparum in erythrocytes, SYBR Green DNA, 72 h; series mostly up to 28.7 µM. The procedure, abridged:
as §1

The subject of a further assay is JCK. As to conditions: P. falciparum in erythrocytes, SYBR Green DNA, 72 h; series mostly up to 28.7 µM. The procedure, abridged: as §1
For a further assay, the system named is CP286. As to conditions: P. falciparum in erythrocytes, SYBR Green DNA, 72 h; series mostly up to 28.7 µM. A digest of the protocol: as §1
A further assay concerns CP297. As to conditions: P. falciparum in erythrocytes, SYBR Green DNA, 72 h; series mostly up to 28.7 µM. A digest of the protocol: as §1
In the next assay the test system is CP305. As to conditions: P. falciparum in erythrocytes, SYBR Green DNA, 72 h; series mostly up to 28.7 µM. A digest of the protocol: as §1
Another assay deals with DFO2036. As to conditions: P. falciparum in erythrocytes, SYBR Green DNA, 72 h; series mostly up to 28.7 µM. A digest of the protocol: as §1
The subject of another assay is DIV30. As to conditions: P. falciparum in erythrocytes, SYBR Green DNA, 72 h; series mostly up to 28.7 µM. The procedure, abridged:
as §1

A further assay concerns ECU. As to conditions: P. falciparum in erythrocytes, SYBR Green DNA, 72 h; series mostly up to 28.7 µM. The procedure, abridged:
as §1

For another assay, the system named is FAB9. The following applies: P. falciparum in erythrocytes, SYBR Green DNA, 72 h; series mostly up to 28.7 µM. The procedure, abridged: as §1
The test system of the next assay is HB3. As to conditions: P. falciparum in erythrocytes, SYBR Green DNA, 72 h; series mostly up to 28.7 µM. A digest of the protocol: as §1
The subject of a further assay is ICS. The following applies: P. falciparum in erythrocytes, SYBR Green DNA, 72 h; series mostly up to 28.7 µM. The procedure, abridged:
as §1

The next assay has as its system N140. The following applies: P. falciparum in erythrocytes, SYBR Green DNA, 72 h; series mostly up to 28.7 µM. The procedure, abridged:
as §1

In another assay the test system is CP335. The following applies: P. falciparum in erythrocytes, SYBR Green DNA, 72 h. A digest of the protocol:
as §1
Potency is read from the fitted curve at half-maximal effect.

In the case of `COC1C(OC(=O)/C=C/C=C/C=C/C=C/C(=O)O)CCC2(CO2)C1C1(C)OC1CC=C(C)C` (configuration not stated), the Potency with CP291 is 8490 nM (active); in the assay on CP315 it was 1690 nM (active); in the assay with CP325, 7570 nM (active); in the assay on CP329 it was 601 nM (active); with DIV14, 379 nM (active); with DIV17, 5360 nM (active). Also, the figures for the Potency in the assay on Dd2 and with GB4 were 39.8 nM (active) and 1690 nM (active), respectively. The Potency entry in the assay on JCK was “inactive”.
In the case of `CCCOc1ccc2nc(NC(=O)OC)sc2c1`, the Potency entry in the assay on CP286, in the assay with CP291, with CP297, with CP305, in the assay on CP315 and in the assay on CP325 was “inactive” in each case. Also, the Potency result in the assay with CP329, in the assay on DFO2036, in the assay with DIV14, in the assay with DIV17, in the assay on DIV30 and in the assay on Dd2 was “inactive” each time. Moreover, the Potency result in the assay on ECU, in the assay with FAB9, in the assay with GB4, with HB3, in the assay with ICS and in the assay with JCK was “inactive” throughout. Further, in the assay with N140, the Potency result was “inactive”.
Regarding `C=CCNC1=C2C[C@@H](C)C[C@H](OC)[C@H](O)[C@@H](C)/C=C(\C)[C@H](OC(N)=O)[C@@H](OC)/C=C\C=C(/C)C(=O)NC(=CC1=O)C2=O`, the Potency is 3550 nM (active) with CP286; 4260 nM (active) in the assay with CP291; 1690 nM (active) in the assay on CP297; 4780 nM (active) in the assay with CP305; 3790 nM (active) in the assay with CP315; 4260 nM (active) with CP325. Further, the Potency in the assay on CP329 is 4260 nM (active); with CP335, 1690 nM (active); in the assay with DFO2036 it was 2000 nM (active); with DIV14 it was 1510 nM (active); with DIV17, 1200 nM (active); in the assay on DIV30, 1690 nM (active). Further, the Potency with ECU was 1000 nM (active); in the assay with FAB9 it was 11200 nM (active); in the assay on GB4, 1510 nM (active); in the assay with HB3, 2000 nM (active); in the assay on ICS it was 708 nM (active); in the assay with JCK, 12600 nM (active). In the assay on N140, the Potency is 891 nM (active).
